Reference: PubChem BioAssay AID504832 (National Center for Advancing Translational Sciences (NCATS), 2011)
The campaign covered roughly 310,000 compounds. About 18,000 (5.8%) were called active. Roughly 22% stayed inconclusive and do not appear here. For the sample, actives were picked, then their nearest neighbours and some compounds at random. Unmarked numbers belong to inactive results. Calls follow the shape of the dose curve; as a rule, active = well fitted inhibition curve with a large enough effect; inconclusive = small, poorly fitted or top-dose-only effect, or another doubt; inactive = no such curve, though single readings can be large or run the other way.

Experiment: Primary qHTS for delayed death inhibitors of the malarial parasite plastid, 48 hour incubation
Conditions: P. falciparum luciferase growth in erythrocytes; series mostly up to 28.7 µM; activity change, negative = inhibition: at the top concentration
Text: The goal of this screen is to discover new antimalarial compounds that act by inhibiting the development of the apicoplast in the malarial parasite Plasmodium falciparum. The biochemical processes that make this organelle essential for erythrocytic stage parasites are not well understood. However, antibiotics such as azithromycin and tetracycline, which target the apicoplast translational machinery, have a potent antimalarial effect.
We have developed a cell-based assay that measures parasite growth based on the expression of an integrated copy of a firefly luciferase reporter. To detect small molecules that cause this "delayed death" phenotype, erythrocytes infected with the luciferase-expressing parasites were incubated with compounds for either one or two generations, corresponding to 48 and 96 hours, respectively. Compounds that inhibit parasite growth in the second generation, but not the first, should be enriched in antimalarials that target the apicoplast. Growth inhibition is detected by a decrease in luciferase activity.
Assay Provider: David Fidock and Eric Ekland, Columbia University
Keywords: NIH Roadmap, MLPCN, MLI, MLSMR, qHTS, NCGC, qHTS, malaria, luciferase, viability
Four microliters of culture medium (RPMI 1640 with 0.5% w/v Albumax (GIBCO), 24 mM sodium bicarbonate and 10 ug/mL gentamycin) were dispensed by a Multi-drop Combi into white solid 1536-well plates (Grenier) and 23 nL compound was added by a pin tool. Four microliters of infected erythrocytes (2% hematocrit, 0.1% parasitemia final concentration) in culture medium were dispensed and the plates incubated for 48 hours at 37 C in 5% CO2. Two microliters of luciferase detection reagent was added and luminescence was detected by a ViewLux (PerkinElmer) reader.
% is scaled to controls: 0 for no effect and ±100 for the full control effect; potency is read from the fitted curve at half-maximal effect.

| SMILES | activity change, negative = inhibition | Potency |
| --- | --- | --- |
| Cn1c(SCC(=O)OC2CCCCC2)nnc1-c1ccc(S(=O)(=O)N2CCCC2)cc1 |  | 2.62 µM (active) |
| CCn1c2ccccc2c2cc(NC(=O)COC(=O)c3ccccc3Br)ccc21 | 17% |  |
| Cc1cc(N2CCN(c3ccccc3)CC2)nc(N2CCOCC2)n1 | -20.2% |  |
| CCCc1ccc(OCCNC(=O)c2ccccc2Br)cc1 | -24.5% |  |
| O=C1c2ccccc2C(=O)C1c1ccccc1F | 8.55% |  |
| O=C(CN1C(=O)NC2(CCCCC2)C1=O)N1CCN(C(=O)c2cccs2)CC1 | 3.33% |  |
| O=C(O)[C@@H]1CCCN1c1ncnc2sc3c(c12)CCC3 | 6.15% |  |
| COCc1cc(C)n(CC(=O)NCC2CCCO2)c(=O)c1C#N (stereo unspecified) | 2.53% |  |
| CCOC(=O)C1CCN(C(=O)CC2C(=O)N(Cc3ccccc3)C(C)c3nc4ccccc4n32)CC1 (stereo unspecified) |  | 7.38 µM (active) |
| Cc1nn(CC(=O)N2CCCCC2)c(=O)c2nn(-c3ccccc3)c(C)c12 | -5.66% |  |
| COc1ccc(CCc2nc(-c3cccs3)no2)cc1 | 66% |  |
| CCc1nn(CC(=O)N2CCN(CC)CC2)c(=O)c2cccn12 | 34.5% |  |
| O=C(c1ccco1)N1CCN(C(=O)c2cc(-c3ccccc3F)no2)CC1 | 35.4% |  |
| Cn1c(CCC(=O)Nc2ccccc2F)nnc1SCC(=O)Nc1ccccc1Cl | -15.2% |  |
| NC(=O)c1ccc(CN2CCC(Cc3ccccc3)CC2)cc1 | 5.35% |  |
| Cc1ccc2nc(-c3ccncc3)cc(C(=O)Nc3ccncc3)c2c1 |  | 13.1 µM (active) |
| CCCCCCn1c(SCC(=O)c2ccccc2)nc2c1c(=O)[nH]c(=O)n2C | 0.0882% |  |
| CC1CCCC(NC(=O)c2cc(-c3ccncc3)nc3ccccc23)C1C (stereo unspecified) | -9.17% |  |
| CC(C)(CNCC(O)c1ccccc1)N1CCOCC1 (stereo unspecified) | 42.7% |  |
| CC(=O)N1CC(=O)N(CC(=O)Nc2ccc(Br)cc2)C1=S | 12.7% |  |
| CCc1cc(=O)oc2c(C)c(OCC(=O)NCCN3CCOCC3)ccc12 | 12.9% |  |
| CCSc1nnc(SCC(=O)NNC(=O)c2ccccc2F)s1 | 17.2% |  |
| CCOC(=O)C1CCN(S(=O)(=O)c2c(C)noc2C)CC1 | 24.2% |  |
| O=C(c1[nH]ncc1-c1ccc(Cl)cc1)C1CO1 (stereo unspecified) |  | 7.38 µM (active) |
| COc1cc(CN2CCCC(C(=O)c3ccc(SC)cc3)C2)cc(Cl)c1O (stereo unspecified) |  | 11.7 µM (active) |
| Cc1ccsc1C(=O)NC1CCCCC1C (stereo unspecified) | -9.34% |  |

| SMILES | activity change, negative = inhibition | Potency |
| --- | --- | --- |
| Cc1ccc(C)c(S(=O)(=O)Nc2cc(C)on2)c1 | 10.4% |  |
| O=C(c1cccc(S(=O)(=O)N2CCOCC2)c1)N1CCOCC1 | 3.35% |  |
| CCN(CC)C(CNC(=O)CSc1nnnn1-c1cccc(F)c1)c1ccco1 (stereo unspecified) | -29.1% |  |
| Cc1cccc(-c2nnc(SCC(=O)O)n2Cc2ccccc2)c1 | 9.98% |  |
| NC(=O)c1oc2ccccc2c1NC(=O)Cc1ccccc1 | -26.8% |  |
| O=C1C(Cc2ccc(O)cc2)NC(=S)N1Cc1ccccc1 (stereo unspecified) |  | 2.94 µM (active) |
| Cc1cc(Cl)ccc1OCCCC(=O)Nc1cccc(-n2cnnn2)c1 | -3.27% |  |
| CN1CCN(c2nc(Nc3ccc(O)cc3)nc3ccccc23)CC1 |  | 2.94 µM (active) |
| CCN(c1ccccc1)S(=O)(=O)c1cccc(C(=O)O)c1 | 0% |  |
| COc1ccc(-c2cc(=O)oc3cc(OC(C)C(=O)NCC4CCC(C(=O)O)CC4)ccc23)cc1 (stereo unspecified) | -13.5% |  |
| Oc1c(CN2CCN(c3ccc(F)cc3)CC2)cc(Cl)c2cccnc12 |  | 1.85 µM (active) |
| CCN(C(=O)COC(=O)c1cc(S(=O)(=O)N2CCc3ccccc32)ccc1OC)C1CCS(=O)(=O)C1 (stereo unspecified) | -11.5% |  |
| COc1ccc(-c2csc(NC(=O)COC(=O)Cc3ccc(Cl)cc3Cl)n2)cc1 | 184% |  |
| COc1cccc(NS(=O)(=O)c2ccc(-c3coc(C)n3)cc2)c1 | 43% |  |
| CCCS(=O)(=O)Nc1ccc(-c2cn3c(n2)SCC3)cc1 | 24% |  |
| Cc1cc2oc(=O)cc(CN3CCN(Cc4ccccc4)CC3)c2cc1C | -7.77% |  |
| CCOc1ccc(NC(=O)COC(=O)C2CCC(=O)N2)c([N+](=O)[O-])c1 (stereo unspecified) | -2.02% |  |
| Cc1nn(-c2ccccc2)c2sc(C(=O)N(Cc3ccco3)C(C)C(=O)NC(C)(C)C)cc12 (stereo unspecified) |  | 11.7 µM (active) |
| O=C(Nc1ccc(F)cc1)C1CCCN(S(=O)(=O)c2ccc(-n3cnnn3)cc2)C1 (stereo unspecified) | 1.34% |  |
| CCOC(=O)CN1CCC(c2ccccc2)CC1 | -10.5% |  |
| O=C(NC1CCN(Cc2ccccc2)CC1)c1ccccc1F | 9.94% |  |
| COc1cc(C(=O)NNC(=O)CN2C(=O)NC3(CCCC3)C2=O)cc(OC)c1OC | -15% |  |
| CC(C)Cc1cc(C(=O)NCCc2ccccc2)no1 | 186% |  |
| Cn1cc[n+](C)c1COc1ccc(C=O)cc1 | 8.97% |  |
| Cc1ccc2c(cnn2C(=O)CCC(=O)NC2CCCC2)c1 | 7.75% |  |
